Many of the other results were omitted from the sample, so hits are more common in it than they were.
Pf Dd2 growth = inhibitors of Plasmodium falciparum Dd2 growth; P. falciparum Dd2 growth, SYBR Green, 72 h; Potency, µM (doses to about 28.9 µM), inactives show at the highest dose activity, negative = inhibition, most hits filed as inhibitors; 120,000 tested, 4.3% active; AID 1347417; active = well fitted inhibition curve with a large enough effect;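 note: plate controls were DMSO vehicle for no effect and reference drug for full effect; nearly all actives have a fitted effect of over 65% in size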
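Infected erythrocytes (Dd2, 0.3% parasitemia, 2.5% hematocrit final) are added to compound in RPMI-1640/Albumax II medium, grown 72 h at 37C in low oxygen, then lysed with saponin/Triton-X containing SYBR Green and read by fluorescence.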
Active calls of the source: *; i = inactive; ! = not confirmed by another sample; [ ] = dose if it differs, or a comment. Potency is the fitted concentration of half-maximal effect.

SMILES	Pf Dd2 growth
CN(c1ccccc1)c1cc(=O)c2ccnc(N3CCOCC3)c2o1	-10.6%[44.1 µM]
c1ccc(-n2nccc2CN2CCC3(CCNCC3)C2)cc1	-24.3%
CN1[C@@H](CCC(=O)NCc2ccco2)CNC(=O)[C@@H]2[C@H]1CCN2Cc1ccccn1	24.4%[44.1 µM]
Cc1cccc(NC(=O)c2cc3c(N4CCSCC4)nc(C)cn3n2)c1	-14.5%
CN(C)[C@@H]1CN(C(=O)CCc2ccccc2)CC[C@]1(O)c1ccccc1	-11.7%[5.79 µM]
CCOC(=O)c1cnc2c(C)cccc2c1Nc1ccc(OC(C)C)cc1	-29.8%
O=C(NC1C[C@H]2CC[C@@H](C1)N2C(=O)c1ccc(C(F)(F)F)cc1)c1ccncc1 (stereo not given in full)	-21.1%
CN1CC(c2ccccc2)CC2(CCN(C(=O)CCCn3ccnc3)CC2)C1 (stereo not given)	12.6µM*
Clc1ccc(-c2noc3ncnc(NC4CCCCC4)c23)cc1	-18.5%
COc1cccc(NC(=O)CSc2nc3c([nH]c4ccccc43)c(=O)n2-c2cc(C)cc(C)c2)c1	8.91µM*
Cc1cccc(Nc2ncnc3onc(-c4ccc(Cl)cc4)c23)c1C	-15.7%
CCN1C(=O)c2ccccc2S(=O)c2ccc(C(=O)N3CCN(c4ccccc4OC)CC3)cc21 (stereo not given)	5.01µM*
O=C(NCC1CCOCC1)c1ccco1	11.3%
COCCNC(=O)NC[C@H]1O[C@@H]2C[C@@H](CC(=O)NCc3nccn3C)O[C@@H]2[C@@H]1O	15.8%[44.1 µM]
O=C1CO[C@H]2CCN(Cc3cccc(OC(F)(F)F)c3)CC[C@@H]2N1Cc1c[nH]c2ccccc12	7.94µM*
COCCNC(=O)c1ccc2c(c1)N(Cc1cccc(Cl)c1)C(=O)c1ccccc1S2=O (stereo not given)	21.8%
COc1cc2c(C(=O)N3CCN(c4ccc(F)cc4)CC3)cn(CC(C)C)c(=O)c2cc1OC	10µM*
CNC(=O)c1cc(-c2cnn(C)c2)cc2c1OCCN2Cc1cccnc1	-11.0%[44.1 µM]
O=C1CCN(S(=O)(=O)c2ccccc2)CCCN(Cc2ccncc2F)CCN1	-16.3%
COc1ccc(Nc2oc(-c3ccc(COc4ccccc4C)o3)nc2C#N)cc1	11.2µM*
COc1cccc(NC(=O)O[C@@H]2CC[C@]3(C)C(CC[C@@H](O)[C@H]3CC(=O)N3CC[C@H](NC(C)=O)C3)[C@]2(C)CO)c1 (stereo not given in full)	-4.4%
COc1ccc(/C=C/c2ccc3c(c2)C(=O)N2CC[C@H](NC(=O)COCC(=O)O)[C@H]2C(=O)N3)cc1	-13.0%
CC(C)(C)c1ccc(-c2cn(C[C@H]3CC4CCN3C[C@@H]4C(=O)NCc3ccccc3)nn2)cc1 (stereo not given in full)	i
CCCc1cc(CN(C)C(=O)C2CC(=O)N(c3ccc(C(C)C)cc3)C2)[nH]n1 (stereo not given)	-24.2%
COc1ccc([C@H]2C[C@@H](O)[C@@H](O)[C@@H]2NC(=O)c2c(C)noc2C)cc1	36.2%[44.1 µM]
SMILES	Pf Dd2 growth
Cc1ccc(NC(=O)Cn2ccn3nc(-c4ccccc4)c(CO)c3c2=O)c(Cl)c1	25.8%
COc1ccc(C(=O)NC2CCN(c3cn[nH]c(=O)c3)CC2)cc1OC	8.8%
COCCC(=O)N1CCCC(Cc2nc(C3CCOCC3)no2)C1 (stereo not given)	17.7%
CC(=O)N1CCC(C2CCN(S(=O)(=O)c3cccc(Cl)c3)C2)CC1 (stereo not given)	-18.3%
Cc1c(C)n(Cc2ccc(F)cc2)c2ccc(C(=O)NCc3ccco3)cc12	3.55µM*
C=CCC(O)(CC=C)C(C)NC(=O)c1ccc(OC2CCN(Cc3ccccn3)CC2)cc1 (stereo not given)	-14.2%
O=C1N(Cc2ccccc2F)CCOC12CCN(Cc1ccc(F)cc1F)CC2	2.51µM*
CCOc1ccc(Nc2ncnc3onc(-c4ccc(Cl)cc4)c23)cc1	-20.1%
COc1cc2c(cc1OC)C(COc1ccc3c(C)cc(=O)oc3c1)N(C(=O)c1ccc(C)cc1)CC2 (stereo not given)	11.2µM*
CC(C)(C)c1ccc(-c2cc(C[C@H]3CNCC[C@H]3CC(=O)N3CCN(c4ccc(F)cc4)CC3)no2)cc1	i
CCC1=C(C(=O)OC)C(c2cccc(OC)c2OC)N2C(CC(=O)NC3CC3)=CSC2=N1 (stereo not given)	i
COCc1nc(C2CCCN(C(=O)c3ccccc3F)C2)no1 (stereo not given)	33.7%
COc1ccc2nc(C[C@@H]3C[C@@H](C(C)C)[C@H](CNCc4ccccc4OC)C=C3C)[nH]c2c1	1.26µM*
Cc1ccc(C2(C(=O)N3CCC4(CC3)CNC(C(=O)O)C4)CC2)cc1 (stereo not given)	12.5%
O[C@@H]1C[C@@H](c2nc(-c3ccc(F)cc3)no2)N(Cc2ccncc2)C1	-12.9%[44.1 µM]
COc1ccc(-c2noc(CSc3nnc(-c4ccncc4)n3-c3ccccc3)n2)cc1	-7.4%
CC(C)S(=O)(=O)N1CCC(OC2CCN(Cc3cccnc3)CC2)CC1	19.5%
CCCN1CCCC12Cc1ccccc1CN(C(=O)CCCC(=O)O)C2 (stereo not given)	-20.1%
C1CC(COCCc2noc(C3CNC3)n2)CCO1	11.2µM*
CC1CCN(C(=O)CSc2c3c(nc4cc(Cl)ccc24)CCCC3)CC1	-23.8%
CC(C)CC(=O)N1C[C@@H](Oc2ccccc2)C[C@H]1C(=O)N1CCCC1	-0.6%
COc1ccc(C(=O)N2CCCC3(COc4ccccc4C(=O)N3)C2)cc1 (stereo not given)	-11.2%
COc1ccc(S(=O)(=O)N2CCN(C(=O)c3csc(C)n3)CC2)cc1	-15.9%
COCCNC(=O)[C@@H]1C[C@@H](O)CN1C1CCN(C(=O)Cc2cccc(OC)c2)CC1	-3.6%
CCC(C)(C)C1CCc2c(sc(NC(=O)C3c4ccccc4Oc4ccccc43)c2C(N)=O)C1 (stereo not given)	-19.5%
SMILES	Pf Dd2 growth
O=C(NC1CCCCC1)c1ccc(N2CC3CC(C2)[C@H]2CCCC(=O)N2C3)nc1 (stereo not given in full)	i
CCCC1=Nc2cc(C(=O)NCCc3ccccc3)ccc2Sc2ccc(C)cc21	6.31µM*!
CCn1ncc(N2CCCC(CC(=O)NCc3ccc(F)cc3)C2)cc1=O (stereo not given)	-22.3%
CCCNC(=O)CC(c1ccccc1OC)c1c[nH]c2c(CC)cccc12 (stereo not given)	i
CSc1ccc(-c2ccc3c(c2)C(=O)N2CCN(C(=O)C4CCCCC4)C[C@@H]2C(=O)N3)cc1	8.91µM*
COc1ccccc1CN1CCc2nc(C(=O)Nc3ccc(Cl)cc3)oc2CC1	-3.6%[44.1 µM]
CCN(CC)c1cc2c(cc1F)c(=O)c(S(=O)(=O)c1cccc(C)c1)cn2C	8.8%
Cc1c(Cl)cccc1NC(=O)Cn1ccn2nc3c(c2c1=O)CCCC3	-9.5%
CC[C@H]1CN(C(=O)Nc2cccc(OC)c2)CC[C@H]1CC(=O)N(C)CCC#N	i
O=C(NCc1nnc2cc(-c3nc(C4CC4)no3)ccn12)C1CC1	-24.2%
O=C1CCCCCN1C1CCN(Cc2cccnc2)CC1	4.7%[44.1 µM]
CCCc1noc(-c2cccn3c(CNC(=O)Cc4ccc(Cl)cc4)nnc23)n1	-0.7%
Cc1cccc(-c2ccc(CN)cc2)c1	11.2µM*
CCc1nn2c(=O)cc(COC(=O)C(c3ccccc3)c3ccccc3)nc2s1	-2.1%
COc1ccc(CCNC(=O)C2Cn3cccc3C(=O)N2CC(C)C)cc1OC (stereo not given)	-7.6%
